The text below walks through data of PubChem BioAssay (Tox21).

The structures appear in SMILES notation. Inconclusive results are not listed. Unmarked numbers belong to inactive results. Unless noted, the call rests on the fitted dose curve.
On the % scale 0 is the no-effect control and ±100 the full control effect.

One assay is described as follows: qHTS assay to identify small molecule agonists of the NFkB signaling pathway (AID 1159509; active means well fitted curve in the direction sought with a large enough effect in the signal ratio in the repeat runs, not every such curve was filed as active; the % refers to the signal ratio). To be noted: NFkB-bla ME-180 cells, beta-lactamase FRET ratio, 5 h; series mostly up to 61 µM; activation: at the top concentration. Summed up: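 Readout: FRET fluorescence, 405 nm excitation, 460/530 nm emission; beta-lactamase expression disrupts FRET. Cells: ME-180 stably carrying NF-kB-driven bla reporter. Compound exposure 5 hr, 37 C, 5% CO2.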
On the technique in general: In qHTS, concentration-response curves come from the screen itself.
For `CC(=O)Oc1cc(C(C)C)c(OCCN(C)C)cc1C`, the “activation” value is 0.975%.
With `CCCCCCCCc1ccc(S(=O)(=O)O)cc1`, the “activation” value was 1.29%.
Take `C[C@]12CCC(=O)C=C1CC[C@@H]1[C@@H]2CC[C@@]2(C)[C@H]1CC[C@]2(O)C(=O)CO`: the “activation” value is -0.718%.
`CC(C)=CCC[C@](C)(O)[C@@H]1CC=C(C)CC1`: the “activation” value was 3.67%.
Consider `OCc1c2ccccc2cc2ccccc12`, for which the “activation” value was 0.44% [at 78.8 µM].
As for `CCOc1ccccc1N`, the “activation” value was -0.407%.
With `C[C@]12C(=O)OC(=O)[C@H]1[C@H]1C=C[C@@H]2C1`, the “activation” value was -0.562% [at 78.8 µM].
With `COC(=O)c1ccc2cc(C(=O)OC)ccc2c1`, the “activation” value was -0.0394% [at 28.5 µM].
As for `NC(Cc1ccc(F)cc1)C(=O)O` (stereo not drawn), the activation was -1.04% [at 6.95 µM].
For the compound `CC1=C2[C@H](/C=C(\C)C(=O)O)CC[C@@H](C)[C@H]2CC1`, the “activation” value is -1.28% [at 78.8 µM].
As to `CC1=NN(c2cc(Cl)c(S(=O)(=O)O)cc2Cl)C(=O)C1N=Nc1ccc(S(=O)(=O)O)cc1` (stereo not drawn), the “activation” value was 0.0286%.
For the compound `O=c1[nH]cnc2c1ncn2[C@@H]1O[C@H](CO)[C@@H](O)[C@H]1O`, the “activation” value was 0.18%.
`Nc1ccc(Oc2ccc(N)c(N)c2)cc1`: the “activation” value is 0.338%.
Regarding `NC/C=C/C(=O)O`, the “activation” value was -0.326%.
Still for that read-out and setting: to `CCOC(=O)CS` belongs 0.886% [at 78.8 µM].

A short description of another assay: qHTS assay to identify small molecule agonists of the NFkB signaling pathway - cell viability counter screen (AID 1159515). Further: nearly all actives have a fitted effect of over 55% in size. The conditions noted are these: NFkB-bla ME-180 viability, CellTiter-Glo luminescence, 5 h; series mostly up to 61 µM; activity, negative = cytotoxic: at the top concentration. Put shortly:
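Cells are seeded (2,000 NFkB-bla ME-180 per well), rested overnight, and dosed with DMSO-dissolved compounds for 5 hr at 37 C. Viability is then read by CellTiter-Glo luminescence after 30 min at room temperature.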
Turning to `O=C1Nc2ccc([N+](=O)[O-])cc2C1=O`, the “activity, negative = cytotoxic” value was 1.13%.
Consider `O=C1CCN(c2ccccc2)N1`, for which the “activity, negative = cytotoxic” value is 0.336% [at 78.8 µM].
As for `C[C@@H](N)C(=O)O`, the “activity, negative = cytotoxic” value is 11.2%.
Turning to `CCc1cc(Cl)c(OC)c(C(=O)NC[C@@H]2CCCN2CC)c1O`, the “activity, negative = cytotoxic” value is -17.6%.
With `CC1(O)CSC(C)(O)CS1` (stereo not drawn), the “activity, negative = cytotoxic” value is 8.28%.
On to `Cc1cc2nc(N)sc2cc1C`, for which the “activity, negative = cytotoxic” value is -19.8% [at 78.8 µM].
Still for that read-out and setting: to `Cc1nc(N)nc(N)c1-c1ccc(Cl)c(Cl)c1` belongs -23.6%; to `Cc1c(-c2ccccc2)oc2c(C(=O)OCCN3CCCCC3)cccc2c1=O`, 7.12%.
For `COc1ccc(Nc2ccc(OC)cc2)cc1`, the “activity, negative = cytotoxic” value was 0% [at 78.8 µM].
As to `CCCCCCCOC(=O)CCC`, the “activity, negative = cytotoxic” value was 3.85%.
For `CCCCCCCCCCCCCCCCOP(=O)([O-])OCC[N+](C)(C)C`, the “activity, negative = cytotoxic” value was -8.04%.
Consider `CCCCCCOc1ccc(N)cc1`, for which the “activity, negative = cytotoxic” value was -17.1%.
`CC(C)c1ccccc1`: the “activity, negative = cytotoxic” value is -6.08% [at 78.8 µM].
Still for that read-out and setting: with `Cc1nc(-c2ccccn2)ncc1C(=O)Nn1cc(C)c2cc(F)ccc21` the figure was -3.83%.
Still for that read-out and setting: with `CN1CCN(C2=Nc3cc(F)ccc3Cc3ccccc32)CC1` the figure was -1.84%; with `Cc1cccc(C)c1NC(=O)CN1CCCCCC1`, 2.71%; with `O=C(CC(=O)C(F)(F)F)c1ccccc1`, 4.82% [at 78.8 µM].
Still for that read-out and setting: with `O=Cc1ccc(O)c(O)c1O` the figure was 12.3%; with `CC(C)C[C@H](NC(=O)OCC1c2ccccc2-c2ccccc21)C(=O)O`, -0.298%.
Regarding `CCCCNc1ccc(C(=O)OCCN(CC)CC)cc1`, the “activity, negative = cytotoxic” value was 0.528%.
On to `CCCCCCCCCC#N`, for which the “activity, negative = cytotoxic” value was 12.7%.
Take `CN1CCC[C@@H]1Cc1c[nH]c2ccc(CCS(=O)(=O)c3ccccc3)cc12`: the “activity, negative = cytotoxic” value was -5.82%.
With `Cc1ccc(C(C)C)cc1O`, the “activity, negative = cytotoxic” value was 2.05%.
With `CC(=O)Oc1cc(C(C)C)c(OCCN(C)C)cc1C`, the “activity, negative = cytotoxic” value is 4.12%.
For the compound `CCCCCCCCc1ccc(S(=O)(=O)O)cc1`, the “activity, negative = cytotoxic” value is -16.6%.
With `C[C@]12CCC(=O)C=C1CC[C@@H]1[C@@H]2CC[C@@]2(C)[C@H]1CC[C@]2(O)C(=O)CO`, the “activity, negative = cytotoxic” value was 0.575%.
For the compound `CC(C)=CCC[C@](C)(O)[C@@H]1CC=C(C)CC1`, the “activity, negative = cytotoxic” value was -6.71%.
Turning to `OCc1c2ccccc2cc2ccccc12`, the “activity, negative = cytotoxic” value was -1.2% [at 78.8 µM].
For the compound `CCOc1ccccc1N`, the “activity, negative = cytotoxic” value is 0.628%.
In the case of `C[C@]12C(=O)OC(=O)[C@H]1[C@H]1C=C[C@@H]2C1`, the “activity, negative = cytotoxic” value was 12.2% [at 78.8 µM].
The same measure, in the same setting: to `COC(=O)c1ccc2cc(C(=O)OC)ccc2c1` belongs -17.2% [at 28.5 µM]; to `NC(Cc1ccc(F)cc1)C(=O)O` (stereo not drawn), -7.23% [at 6.95 µM].
With `CC1=C2[C@H](/C=C(\C)C(=O)O)CC[C@@H](C)[C@H]2CC1`, the “activity, negative = cytotoxic” value was 7.58% [at 78.8 µM].
Still for that read-out and setting: to `CC1=NN(c2cc(Cl)c(S(=O)(=O)O)cc2Cl)C(=O)C1N=Nc1ccc(S(=O)(=O)O)cc1` (stereo not drawn) belongs 11.1%.
Take `O=c1[nH]cnc2c1ncn2[C@@H]1O[C@H](CO)[C@@H](O)[C@H]1O`: the “activity, negative = cytotoxic” value was -4.99%.
Turning to `Nc1ccc(Oc2ccc(N)c(N)c2)cc1`, the “activity, negative = cytotoxic” value was 5.56%.
`NC/C=C/C(=O)O`: the “activity, negative = cytotoxic” value was 6.95%.
Same read-out and setting: to `CCOC(=O)CS` belongs 0.179% [at 78.8 µM].
